Test results reported in PubChem BioAssay.
Active and inactive are the calls of the source. Unless noted, the rule behind the calls is not given here.

Assays:
[1] = system: Wnt5a (protein binding on small-molecule microarray); test: Wnt5a binders on small-molecule microarray, primary screen, biophysical, 635/667 nm fluorescence (AID 1142); conditions: 635 nm fluorescence, higher = more signal;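 note: fluorescence read at 667 nm with signal to noise per printed feature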
[2] = cell viability in Huh7 cells, primary screen, cytotoxicity control for HCV replication inhibitor project, CellTiter-Glo luminescence, basal, 48 h (AID 1143); conditions: Huh7 HCV replicon, higher = more signal, called active from +8 up or from −8 down;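 note: Huh7 hepatoma cells carrying a hepatitis C replication reporter with no stimulus; test concentration not given here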
[3] = P. aeruginosa biofilm formation inhibitors, primary screen, PAO1 strain, BacTiter-Glo luminescence, LB-PBS (AID 1144); conditions: 12 h, higher = more signal
[4] = CREB reporter modulators without forskolin, primary screen, cell-based, PC12, CRE-LacZ reporter, unstimulated (AID 1145); conditions: no forskolin, luminescence, 4.5 h, higher = more signal, called active from +8 up or from −8 down
[5] = CREB reporter modulators under forskolin, primary screen, cell-based, PC12, CRE-LacZ reporter, forskolin-stimulated (AID 1146); conditions: luminescence, 4.5 h, higher = more signal, called active from +8 up or from −8 down;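 note: PC12 cells with 6xCRE LacZ reporter stimulated by forskolin 10 µM; beta-galactosidase reporter signal reflecting CREB driven transcription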
[6] = biological target: Streptavidin (Streptomyces avidinii) (UniProt P22629); test: streptavidin binders on small-molecule microarray, primary screen, artefact control for SMM compound annotation, biophysical, 635/667 nm fluorescence (AID 1147); conditions: streptavidin binding, higher = more signal;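 note: signal reflects streptavidin binding to arrayed compounds as a control protein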
Sequence of Streptavidin (Streptomyces avidinii) (P22629 whole entry, looked up): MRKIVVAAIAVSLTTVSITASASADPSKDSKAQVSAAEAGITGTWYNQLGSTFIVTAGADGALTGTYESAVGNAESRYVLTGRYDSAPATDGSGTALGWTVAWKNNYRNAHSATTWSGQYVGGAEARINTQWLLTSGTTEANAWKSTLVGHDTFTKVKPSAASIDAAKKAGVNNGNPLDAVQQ

[7] = small-molecule binders of probe aInhba, primary screen, biochemical, small-molecule microarray, 635/667 nm fluorescence (AID 1148); conditions: higher = more signal;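 note: score merges 667nm spot fluorescence with signal-to-noise for antibody binding to printed compounds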
[8] = biological target: Torsin-1A (Homo sapiens) (UniProt O14656); test: torsin A binders from cell lysate, primary screen, small-molecule microarray, wild-type, 635/667 nm (AID 1149); conditions: COS7 hTOR1A-WT lysate, 635 nm fluorescence, higher = more signal
Sequence of Torsin-1A (Homo sapiens) (O14656 whole entry, looked up): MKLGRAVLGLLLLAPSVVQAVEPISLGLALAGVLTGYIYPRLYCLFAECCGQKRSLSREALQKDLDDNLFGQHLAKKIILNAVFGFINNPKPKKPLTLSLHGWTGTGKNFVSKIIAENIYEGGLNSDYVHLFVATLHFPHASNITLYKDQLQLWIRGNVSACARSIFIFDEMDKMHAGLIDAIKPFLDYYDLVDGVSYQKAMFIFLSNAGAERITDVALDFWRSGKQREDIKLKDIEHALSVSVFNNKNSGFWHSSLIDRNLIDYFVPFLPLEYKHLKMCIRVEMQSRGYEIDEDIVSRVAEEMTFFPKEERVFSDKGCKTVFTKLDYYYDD

[9] = biological target: Torsin-1A (Homo sapiens) (UniProt O14656); test: small-molecule binders of mutant TOR1A in lysate, primary screen, cell lysate, small-molecule microarray, COS7 lysate, 635/667 nm fluorescence (AID 1150); conditions: COS7 hTOR1A mutant lysate, 635 nm fluorescence, higher = more signal;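 note: score pools 667 nm emission and signal to noise measuring lysate protein binding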
[10] = system: Sonic hedgehog protein (Shh); test: small-molecule binders of Shh protein, primary screen, biochemical, small-molecule microarray, 635/667 nm fluorescence (AID 1151); conditions: small-molecule microarray binding, 635 nm fluorescence; higher = more signal;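 note: Shh protein binding to compounds spotted on small-molecule microarray slides; score combines spot fluorescence intensity with signal-to-noise across triplicate slides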

SMILES | composite z-score [1] | z-score [2] | z-score [3] | z-score [4] | z-score [5] | composite z-score [6] | composite z-score [7] | composite z-score [8] | composite z-score [9] | composite z-score [10]
CC(C)=CCCC(C)=CCON=C1C[C@@H](O)[C@@H](O)[C@@H]2[C@@H]3C(=O)N(C[C@@H]4CCCO4)C(=O)[C@@H]3CC[C@H]12 | 0.24 | -0.296 (inactive) | 0.175 (inactive) | -0.384 (inactive) | 0.174 (inactive) | 0.707 | -0.162 | 1.4 | 1.33 | 1.67
CO[C@H]1COC(=O)[C@@H](C)COC(=O)[C@H](COCc2ccccc2)NC(=O)CC=C[C@H]1C | -0.171 | 0.27 (inactive) | -1.04 (inactive) | -0.567 (inactive) | -0.985 (inactive) | -0.807 | -0.203 | 0.436 | 0.491 | 1.88
CCOC(=O)[C@H](Cc1ccccc1)NC(=O)CCC1CC(OC(=O)NCc2cccc3ccccc23)CC2(CCCC(COC(=O)NCc3ccccc3)O2)O1 (stereo not given in full) | 0.0636 | -5.15 (inactive) | -1.29 (inactive) | -0.977 (inactive) | 2.01 (inactive) | 0.376 | -0.0259 | -0.347 | 0.0167 | 0.58
COC(=O)[C@H](C)NC(=O)CCC1CC(OC(=O)NCc2ccc3c(c2)OCO3)CC2(CCCC(COC(=O)NCc3cccc(C(F)(F)F)c3)O2)O1 (stereo not given in full) | -0.0362 | -0.109 (inactive) | -0.0589 (inactive) | -0.794 (inactive) | -0.631 (inactive) | 0.634 | 0.0852 | 0.703 | 0.279 | 1.28
CON=Cc1ccc(C(=O)N2[C@H](c3ccc(C)cc3)[C@@H](C)CC[C@H]2C(=O)OC)cc1 | -0.0731 | -1.63 (inactive) | -0.183 (inactive) | 0.336 (inactive) | -0.158 (inactive) | 0.651 | 0.0398 | 0.144 | 0.568 | 0.441
CCOC(=O)[C@H](Cc1ccccc1)NC(=O)CCC1CC(OC(=O)NCCc2ccc(F)cc2)CC2(CCCC(COC(=O)NCCCN3CCCC3=O)O2)O1 (stereo not given in full) | 0.126 | -1.04 (inactive) | -1.68 (inactive) | -0.165 (inactive) | 0.0137 (inactive) | 0.625 | -0.206 | 0.144 | 0.321 | 0.733
Cc1ccc(S(=O)(=O)OC[C@H]2CN3[C@H](c4ccc(Br)cc4)[C@@H](C)CC[C@H]3C(=O)O2)cc1 | 0.114 | -1.25 (inactive) | -1.43 (inactive) | 2.01 (inactive) | 0.535 (inactive) | 0.487 | -0.128 | 0.782 | 0.44 | 0.362
CCOC(=O)NN=C1C[C@@H](O)[C@@H](O)[C@@H]2[C@@H]3C(=O)N(Cc4ccc5c(c4)OCO5)C(=O)[C@@H]3CC[C@H]12 | -0.193 | -0.136 (inactive) | 1.46 (inactive) | -0.658 (inactive) | 0.619 (inactive) | -0.563 | -0.128 | -0.566 | -0.282 | 0.14
CCOC(=O)[C@H](CC(C)C)NC(=O)CCC1CC(OC(=O)NCc2ccc3c(c2)OCO3)CC2(CCCC(COC(=O)NCc3cccc(C(F)(F)F)c3)O2)O1 (stereo not given in full) | -0.194 | -0.183 (inactive) | -0.67 (inactive) | 0.11 (inactive) | 0.814 (inactive) | -0.113 | 0.0184 | 0.175 | -0.272 | 0.387
C=CC[C@@H]1C=C[C@H](ON=C[C@@H](C)[C@H](OCc2ccccc2)C(C)C)[C@@H](CO)O1 | -0.2 | -1.39 (inactive) | 0.787 (inactive) | 1.31 (inactive) | 0.3 (inactive) | -1.32 | -0.238 | -0.617 | -0.396 | -0.119
CC(C)(C)N1C(=O)[C@H]2[C@H]3[C@H](O)C=CC(=O)[C@@H]3CC[C@H]2C1=O | 0.307 | 0.536 (inactive) | 0.0768 (inactive) | 1.06 (inactive) | -0.0003 (inactive) | 0.4 | -0.128 | 0.281 | 0.252 | 0.521
Cc1ccc(S(=O)(=O)N[C@H]2COC(=O)CC=C[C@@H](C)COC(=O)CC=C[C@@H]2C)cc1 | -0.0032 | 0.319 (inactive) | -0.748 (inactive) | -0.0223 (inactive) | 0.113 (inactive) | 0.407 | -0.0645 | 0.346 | -0.534 | 1.92
C=CC1=C[C@H](O)[C@@H]2O[C@@H]2C12OCCCO2 | 0.398 | 0.17 (inactive) | 0.658 (inactive) | -0.0732 (inactive) | 0.197 (inactive) | 0.281 | -0.0695 | 0.468 | 0.752 | -0.262
CC(C)=CCCC(C)=CCON=C1C[C@@H](O)[C@@H](O)[C@@H]2[C@@H]3C(=O)N(C4CCCCC4)C(=O)[C@@H]3CC[C@@H]12 | 0.24 | -0.592 (inactive) | 0.233 (inactive) | 0.517 (inactive) | 0.13 (inactive) | -0.0037 | -0.0719 | 0.184 | 0.288 | 1.08
